Bioassay records deposited in PubChem by The Scripps Research Institute Molecular Screening Center.
IDE cell activ: activators of human insulin-degrading enzyme in cells | AID 493087 | activation, % at 5.96 µM | P14735 | 340,000 tested, 0.073% active | HEK cells, FAbeta-B cleavage, fluorescence polarization; 0% vehicle, 100% cell-free pure enzyme wells;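 active = activation above the mean of all tested compounds plus 3 SD, set per screening campaign, cut at about 17% in these data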
Target sequence (P14735 whole entry, looked up): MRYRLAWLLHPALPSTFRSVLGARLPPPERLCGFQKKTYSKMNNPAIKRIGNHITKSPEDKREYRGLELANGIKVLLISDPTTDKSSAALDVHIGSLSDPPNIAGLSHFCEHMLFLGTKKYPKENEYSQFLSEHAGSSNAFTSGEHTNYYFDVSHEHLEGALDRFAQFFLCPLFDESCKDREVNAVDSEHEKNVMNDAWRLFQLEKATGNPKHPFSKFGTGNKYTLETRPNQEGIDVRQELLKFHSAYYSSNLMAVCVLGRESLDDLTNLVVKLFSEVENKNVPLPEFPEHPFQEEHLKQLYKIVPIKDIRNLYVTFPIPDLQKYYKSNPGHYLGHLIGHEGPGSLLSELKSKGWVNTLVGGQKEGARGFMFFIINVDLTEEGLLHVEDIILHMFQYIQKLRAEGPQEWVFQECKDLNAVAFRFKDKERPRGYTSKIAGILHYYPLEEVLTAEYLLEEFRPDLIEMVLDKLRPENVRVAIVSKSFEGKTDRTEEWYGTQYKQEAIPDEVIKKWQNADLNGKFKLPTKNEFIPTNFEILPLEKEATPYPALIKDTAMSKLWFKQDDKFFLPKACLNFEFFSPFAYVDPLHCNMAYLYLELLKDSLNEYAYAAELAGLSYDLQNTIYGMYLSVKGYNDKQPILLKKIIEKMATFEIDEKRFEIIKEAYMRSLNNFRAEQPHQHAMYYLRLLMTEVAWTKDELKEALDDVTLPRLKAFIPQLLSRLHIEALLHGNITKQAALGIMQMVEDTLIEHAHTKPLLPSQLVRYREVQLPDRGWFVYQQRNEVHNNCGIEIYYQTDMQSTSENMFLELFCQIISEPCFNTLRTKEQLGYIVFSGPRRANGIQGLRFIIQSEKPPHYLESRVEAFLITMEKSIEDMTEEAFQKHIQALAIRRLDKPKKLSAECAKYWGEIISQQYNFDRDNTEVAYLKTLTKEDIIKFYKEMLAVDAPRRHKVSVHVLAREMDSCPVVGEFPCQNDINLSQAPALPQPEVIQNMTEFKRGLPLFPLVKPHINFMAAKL
RTF Ca sens inh: cardiac RTF calcium desensitization; P19429+P45379; IANBD-labeled cardiac RTF, Ca2+ fluorescence; inhibition, % at 7.15 µM; 340,000 tested, 0.12% active; AID 493244;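 active = inhibition above the mean inhibition of all tested compounds plus 3 SD, cut at about 17% in these data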;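 also: assay run at fixed EC70 calcium of 1.6 mM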
RTF Ca sens act: cardiac RTF calcium sensitization; P19429+P45379; IANBD-labeled TnC RTF fluorescence at EC20 calcium; 0% EC20 calcium, 100% full calcium; activation, % at 7.2 µM; 340,000 tested, 0.24% active; AID 493008;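 active = activation above the mean over all tested compounds plus 3 SD, cut at about 30% in these data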;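 also: rise in fluorescence read as greater calcium sensitivity of cardiac thin filaments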
IDE inh: inhibits human insulin-degrading enzyme in HEK cells | inhibition, % at 5.59 µM | FAbetaB cleavage, fluorescence polarization | AID 434962 | 320,000 tested, 0.41% active | P14735;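 active = percent inhibition above the average of all tested compounds plus 3 SD, set per screening campaign, cut at about 16% in these data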;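 also: IDE supplied by intact live HEK cells; FP after avidin binding of uncleaved biotin substrate so inhibition keeps polarization high; 0% = DMSO wells and 100% = 60 µM reference IDE inhibitor Ii1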
IDE inh confirm: confirmation of human insulin-degrading enzyme inhibitors in cells; HEK cells, FAbetaB cleavage, fluorescence polarization; inhibition, % at 5.59 µM; AID 435028; 1,200 tested, 51% active; shares compounds with IDE inh;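 active = mean inhibition across triplicate wells above the cutoff set by the earlier primary insulin-degrading enzyme screen, cut at about 16% in these data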;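 also: 0% = DMSO wells and 100% = 60 µM reference IDE inhibitor Ii1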
HEK293 tox: HEK cell cytotoxicity, counter-screen for IDE inhibitors; shares compounds with IDE inh; 1,200 tested, 28% active; inhibition, % at 5.59 µM; AID 449730; HEK293 cytotoxicity, ATP luminescence; in the data active = inhibition above about 22%;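 also: 0% = vehicle wells and 100% = reference cytotoxic drug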
* hit, by the source's call. This is a sample that favours compounds with a hit; in the whole collection about 0.71% have one here.

CC(C)c1cccc(C(C)C)c1NC(=O)CN1C(=O)NC2(CCCCCCC2)C1=O was read as IDE cell activ 0.1, RTF Ca sens inh -5.1, RTF Ca sens act 0.2 and IDE inh 0.1.
Screening COc1cccc(/C=N/n2c(C3CCCCC3)n[nH]c2=S)c1 returned IDE cell activ -12.7, RTF Ca sens inh -6.6, RTF Ca sens act -3.1 and IDE inh 3.1.
O=C(Nc1ccc2oc(-c3ccccc3)nc2c1)c1ccc2c(c1)OCCO2 was read as IDE cell activ -12.2, RTF Ca sens inh 0.2, RTF Ca sens act -2.9, IDE inh 18.9*, IDE inh confirm 4.0 and HEK293 tox 23.4*.
For N#C/C(=C\c1ccc(N2CCOCC2)o1)c1nc2ccccc2[nH]1 the results were IDE cell activ -150.7, RTF Ca sens inh -227.8, RTF Ca sens act 258.6*, IDE inh 20.0*, IDE inh confirm 25.9* and HEK293 tox 29.2*.
For Cc1ccc(/C=N\NC(=O)/C(=C\Nc2nccc(C)n2)NC(=O)c2ccccc2)cc1 the results were IDE cell activ -47.4, RTF Ca sens inh -6.3, RTF Ca sens act -0.5, IDE inh 25.8*, IDE inh confirm 31.4* and HEK293 tox 9.9.
`COc1cccc(C(=O)COC(=O)CCC(=O)NC2CCCCC2)c1` gave IDE cell activ 1.9, RTF Ca sens inh -11.8, RTF Ca sens act 1.9 and IDE inh 2.4.
`COC(=O)c1cccc(-n2sc3ccccc3c2=O)c1` gave IDE cell activ -23.4, RTF Ca sens inh -4.9, RTF Ca sens act -0.1, IDE inh 67.5*, IDE inh confirm 37.3* and HEK293 tox 45.5*.
Screening Cc1cc(C)c2c(=O)n(CC(=O)Nc3cccc(Cl)c3C)sc2n1 returned IDE cell activ -61.8, RTF Ca sens inh -11.7, RTF Ca sens act 7.2, IDE inh 40.0*, IDE inh confirm 6.1 and HEK293 tox 79.0*.
`CCNC(=O)CSC1=N/C(=C\c2ccc(O)c(OCC)c2)C(=O)N1c1ccc(OC(F)F)cc1` gave IDE cell activ -56.2, RTF Ca sens inh -29.1, RTF Ca sens act 3.8, IDE inh 69.8*, IDE inh confirm 147.7* and HEK293 tox 8.7.
Screening COc1ccc(C2C(C(C)=O)=C(C)N=c3s/c(=C\c4ccco4)c(=O)n32)c(OC)c1 (configuration not stated) returned IDE cell activ -2.9, RTF Ca sens inh 0.1, RTF Ca sens act -3.6 and IDE inh 5.0.
CCN(CC)c1ccc2cc(-c3nnc(-c4ccccc4)o3)c(=O)oc2c1 was read as IDE cell activ -64.0, RTF Ca sens inh inactive, RTF Ca sens act 704.9*, IDE inh 36.2*, IDE inh confirm 82.6* and HEK293 tox 5.8.
Screening COc1cccc(NC(=O)COC(=O)/C=C/c2c(C)nn(-c3ccccc3)c2C)c1 returned IDE cell activ -16.6, RTF Ca sens inh -2.5, RTF Ca sens act 3.7, IDE inh 24.8*, IDE inh confirm 20.6* and HEK293 tox 10.7.
COc1cc2nc(/C=C/c3ccc(N(C)C)cc3)sc2cc1SC was read as IDE cell activ -46.7, RTF Ca sens inh -98.8, RTF Ca sens act 25.0, IDE inh 70.4*, IDE inh confirm 50.6* and HEK293 tox 12.6.
For Cc1ccsc1C(=O)OCC(=O)N(Cc1ccccc1)C(C)C the results were IDE cell activ 2.4, RTF Ca sens inh -0.7, RTF Ca sens act 2.1, IDE inh 16.3*, IDE inh confirm 2.7 and HEK293 tox 12.4.
For Cc1ccc2c(c1)[nH]c1c(N3CCN(Cc4ccccc4)CC3)ncnc12 the results were IDE cell activ -15.0, RTF Ca sens inh -5.6, RTF Ca sens act -15.0 and IDE inh 13.2.
S=C1NC(c2ccccc2)=CC(c2ccccc2)N1 (configuration not stated) was read as IDE inh 5.2.
`COCCCNC1=C(Cl)C(=O)c2ccccc2C1=O` gave IDE cell activ 1.3, RTF Ca sens inh -4.2, RTF Ca sens act -1.5 and IDE inh -0.6.
Screening Cc1ccc(C)c(NC(=O)CCc2ccc(C)o2)c1 returned IDE cell activ 4.7, RTF Ca sens inh -3.3, RTF Ca sens act -1.8 and IDE inh 2.0.
`Cc1oc2cc3oc(=O)c(CCC(=O)N4C[C@H]5C[C@@H](C4)c4cccc(=O)n4C5)c(C)c3cc2c1C` gave IDE cell activ -20.1, RTF Ca sens inh -7.0, RTF Ca sens act 13.5, IDE inh 18.0*, IDE inh confirm 8.8 and HEK293 tox 14.5.
OC1(c2cccc(C(F)(F)F)c2)CCN(c2ncnc3c2[nH]c2ccccc23)CC1 was read as IDE cell activ -10.4, RTF Ca sens inh -16.1, RTF Ca sens act 6.0, IDE inh 19.4*, IDE inh confirm 7.3 and HEK293 tox 34.5*.
CC(=O)Nc1cc(N=Cc2ccc(O)cc2O)c(Cl)cc1Cl was read as IDE cell activ -54.7, RTF Ca sens inh -1.9, RTF Ca sens act 4.2, IDE inh 17.9*, IDE inh confirm 32.3* and HEK293 tox 11.2.
For Cc1ccc(NC(=O)C2CC(=O)Nc3ncnn32)c(C)c1 (configuration not stated) the results were IDE cell activ 7.1, RTF Ca sens inh 4.3, RTF Ca sens act -3.8 and IDE inh 8.9.
Cc1cc(C)c(C)c(S(=O)(=O)N2CCC(C(=O)NC3=NCCS3)CC2)c1C was read as IDE cell activ 1.8, RTF Ca sens inh -6.2, RTF Ca sens act 1.6 and IDE inh -1.6.
For Cc1ccc(-n2nc3c(c2NC(=O)C2CCCC2)CS(=O)(=O)C3)cc1 the results were IDE cell activ -4.1, RTF Ca sens inh -0.5, RTF Ca sens act 7.6 and IDE inh -3.1.
For O=C(C1=C[C@@H](C2CCCCC2)C[C@@H](OCc2ccc(CO)cc2)O1)N1CCN(Cc2ccccc2)CC1 the results were IDE cell activ -11.5, RTF Ca sens inh -14.9, RTF Ca sens act 0.5, IDE inh 18.7*, IDE inh confirm 5.5 and HEK293 tox 14.9.
Cc1cc(C)c2c(=O)n(CC(=O)NC3CCCC3)sc2n1 was read as IDE cell activ -50.2, RTF Ca sens inh 0.4, RTF Ca sens act 0.9, IDE inh 26.6*, IDE inh confirm 2.0 and HEK293 tox 80.3*.
For COc1ccc(OC)c(CCNC(=O)Cn2nc(C)c3c(C)n(-c4ccc(C)cc4)nc3c2=O)c1 the results were IDE cell activ 1.9, RTF Ca sens inh 4.1, RTF Ca sens act -4.5 and IDE inh 0.2.
`Cc1cc(C)c2c(N)c(C(=O)NC3CCCC3)sc2n1` gave IDE cell activ -1.1, RTF Ca sens inh -5.3, RTF Ca sens act 7.9 and IDE inh 4.1.
Cc1cccc(N2CCN(C(=O)Cc3ccccc3[N+](=O)[O-])CC2)c1C was read as IDE cell activ 2.7, RTF Ca sens inh 3.5, RTF Ca sens act -6.2 and IDE inh -0.1.
`COc1ccc(N=Cc2ccccc2O)cc1` gave IDE cell activ 3.3, RTF Ca sens inh -2.8 and RTF Ca sens act 1.6.
CC(NC(=O)c1cccs1)c1ccc(Br)cc1 (configuration not stated) was read as IDE cell activ 3.1, RTF Ca sens inh 4.6, RTF Ca sens act -0.5 and IDE inh -3.2.
